PHOSPHO1 block – blocks human PHOSPHO1 phosphatase activity | Q8TCT1 | recombinant PHOSPHO1, absorbance phosphatase assay | inhibition, % at 13.3 µM | 290,000 compounds, 1.1% hits | AID 1565; in the data active means inhibition above about 60%
Target sequence (Q8TCT1 whole entry, looked up): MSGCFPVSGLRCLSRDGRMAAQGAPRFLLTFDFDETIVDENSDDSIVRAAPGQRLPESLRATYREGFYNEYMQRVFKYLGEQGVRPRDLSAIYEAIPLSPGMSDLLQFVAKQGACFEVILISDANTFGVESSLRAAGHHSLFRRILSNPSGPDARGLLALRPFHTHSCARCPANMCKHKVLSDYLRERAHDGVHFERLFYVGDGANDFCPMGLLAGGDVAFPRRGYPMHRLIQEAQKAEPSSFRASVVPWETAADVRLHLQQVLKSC
Cardio protect – modulators protecting cardiomyocytes from myocardial damage; H9c2 cardiomyocytes, H2O2 injury protection, ATPLite, 2 h; protection from H2O2 cell death, % at 20 µM; 360,000 compounds, 0.63% hits;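 active means compounds giving at least 50% protection of heart cells from peroxide-induced death in the single-dose screen, raw or plate-pattern-corrected value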
M18AAP inhibitor – PfM18AAP enzyme inhibition | 290,000 compounds, 1.2% hits | recombinant PfM18AAP, H-Glu-NHMec fluorogenic cleavage | inhibition, % at 7.35 µM;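 active means inhibition above the campaign mean inhibition over all tested compounds plus 3 SD, cut at about 28% in these data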
PfGluPho inh – PfG6PD (Plasmodium falciparum) enzyme inhibition; inhibition, % at 20 µM; AID 504690; 350,000 compounds, 0.78% hits; PfGluPho enzyme, NADPH resazurin-diaphorase fluorescence;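 active means inhibition reaching at least a set limit at 20 µM in the primary screen, cut at about 59% in these data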
ALR H2O2 inh – blocks human ALR sulfhydryl oxidase activity. purified ALR, DTT oxidation, H2O2 HRP-luminol luminescence. 290,000 compounds, 3.8% hits. inhibition, % (concentration not given with the values). AID 485317. P55789;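 active means mean replicate inhibition above about 79%, with every replicate also reaching it, limit read from the data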
Target sequence (P55789 whole entry, looked up): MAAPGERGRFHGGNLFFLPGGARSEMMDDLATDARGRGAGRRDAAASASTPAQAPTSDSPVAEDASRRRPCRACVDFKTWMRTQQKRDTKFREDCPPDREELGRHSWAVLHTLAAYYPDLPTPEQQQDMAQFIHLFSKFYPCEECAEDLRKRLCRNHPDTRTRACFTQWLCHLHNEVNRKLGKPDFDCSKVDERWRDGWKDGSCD
A number is an active result; i = inactive; nt = not tested or not shown. Most compounds without a hit are left out; they make up all but 5.6% or so of the library.

SMILES	PHOSPHO1 block	Cardio protect	M18AAP inhibitor	PfGluPho inh	ALR H2O2 inh
O=C1C(=O)N(c2nccs2)C(c2ccccc2F)/C1=C(\O)c1ccc2c(c1)OCCO2 (configuration not stated)	i	i	i	i	98
O=C(CCC(=O)OCc1ccc([N+](=O)[O-])cc1Cl)Nc1ccccc1	i	i	i	i	i
O=C(Nc1cccc(Oc2ccccc2)c1)c1ccc(-n2cncn2)c2ccoc12	nt	i	nt	nt	nt
COCCn1c(SCC(=O)Nc2sccc2C(N)=O)nnc1-c1ccncc1	i	i	i	i	nt
CN1CCN(c2c(/C=N/O)c3ccccc3n2C)CC1	i	i	i	i	93
C=CC[n+]1c(-c2ccc(Cl)cc2Cl)csc1Nc1c(C)n(C)n(-c2ccccc2)c1=O	i	i	i	i	94
CCn1cnc2cc(NS(=O)(=O)c3ccc(C)cc3)ccc21	i	i	i	i	i
O=C(O)c1ccccc1NCc1cccs1	i	i	i	i	i
Cc1n[nH]c(=S)n1-c1ccccc1	89.5	i	i	i	i
COc1ccc(OCC(=O)NNc2c3ccccc3nc3ccccc23)cc1	i	i	i	i	100
COc1ccc(/C=N/Nc2ccccc2C(=O)O)cc1Cn1cc([N+](=O)[O-])cn1	60.0	i	i	i	nt
CCOC(=O)C1=C(CC)Nc2ccccc2N=C1NC(=O)c1ccc(S(=O)(=O)N2CCOCC2)cc1	i	i	i	i	i
Nc1nc(CSc2nc3ccccc3s2)nc(N2CCOCC2)n1	i	i	i	i	99
C=CCNc1sc(C(=O)c2ccc(Br)s2)c(N)c1C#N	81.6	i	i	i	i
O=C1CCCN1CCCNC(=S)Nc1ccc(Nc2ccccc2)cc1	i	i	i	i	99.4
O=C(c1ccc2c(c1)OCO2)N1CCN(c2ccc(F)cc2)CC1	i	i	i	i	97
CCCN(C(=O)COC(=O)Cn1c(=O)oc2ccccc21)c1c(N)n(Cc2ccccc2)c(=O)[nH]c1=O	nt	i	nt	i	i
CCCOc1cccc(C2C(C(=O)c3ccc(C)o3)=C(O)C(=O)N2c2nc(C)c(C(C)=O)s2)c1 (configuration not stated)	i	i	i	i	97
Cc1cc(NS(=O)(=O)c2cn(C)nc2C)no1	nt	i	i	i	i
O=C(O)CSc1c2ccccc2cc2ccccc12	i	i	i	i	99
O=[N+]([O-])c1ccc2[nH]c3c(c2c1)CCCC3	i	i	i	i	98
COc1ccc(-c2csc(NC(=O)CCCc3nc4ccccc4c(=O)[nH]3)n2)cc1OC	nt	90.8	nt	i	i
O=C1NC(=O)/C(=C/c2ccc(N3CCOCC3)o2)N1	i	i	i	i	i
COc1ccccc1Nc1nc(-c2sc(NC(=O)c3ccccc3)nc2C)cs1	i	i	i	i	i
CCN(CCCNC(=O)CC(C(=O)N1CCc2ccccc21)n1ccnc1)c1ccccc1 (configuration not stated)	i	i	i	i	98.9
SMILES	PHOSPHO1 block	Cardio protect	M18AAP inhibitor	PfGluPho inh	ALR H2O2 inh
CCCCN(C(=O)c1cc2c(s1)CCC2)c1c(N)n(CCC)c(=O)[nH]c1=O	nt	i	nt	i	nt
Cc1ccccc1OCC(=O)N/N=C/c1cc2ccccc2nc1Cl	i	i	i	i	nt
CNc1sc(C(=O)c2ccccc2F)c(N)c1-c1nc2ccccc2s1	i	i	i	i	91
CCC1(c2ccccc2)SCC(c2ccccc2)=NC1=O (configuration not stated)	nt	i	nt	i	nt
COC(=O)c1ccc2c(=O)n(Cc3ccco3)c(SCC(=O)Nc3ccc(C)c(Cl)c3)nc2c1	i	i	i	i	99.6
Cc1ccc(NC2CCCN(C(=O)c3ccccc3-c3ncc[nH]3)C2)cc1C (configuration not stated)	i	i	i	i	99
CC(C)Cc1nnc(NC(=O)CSc2ccccn2)s1	i	i	i	i	i
C/C(=N\NC(=O)c1ccc([N+](=O)[O-])cc1)c1c(O)cc(C)oc1=O	i	i	i	i	i
CC(C)Cn1c(-c2ccco2)n[nH]c1=S	80	i	i	i	i
CC(C)C(NC(=O)CSCc1ccc([N+](=O)[O-])cc1)C(C)C	i	i	i	i	98.4
O=C(Cc1ccc(S(=O)(=O)N2CCOCC2)s1)Nc1ccc2c(c1)CCC2	i	i	i	i	i
Brc1ccc(-c2nc3ccc(Br)cn3c2Cc2ccccc2)cc1	nt	i	nt	nt	nt
COc1ccc(-c2oc(=O)c3cc(OC)c(OC)cc3c2C#CCCO)cc1	nt	66	nt	i	nt
COc1ccc(OC)c(NC(=O)C2(C)CCN2Cc2ccccc2Cl)c1 (configuration not stated)	nt	i	nt	nt	nt
COc1ccc(S(=O)(=O)n2nc(OC(C)=O)cc2N)cc1	i	i	i	i	98
O=C(NCc1ccc(F)cc1)C(c1ccccc1)c1ccccc1	i	i	i	i	i
COc1cccc(CN2CC(C(=O)NCCC3=CCCCC3)CCC2=O)c1 (configuration not stated)	i	i	i	i	i
COc1cc2[nH]c(=S)nc(NCc3cccnc3)c2cc1OC	i	i	30	i	i
CCNC(=O)C1(C)CCCN1C(=O)c1cc(C)on1 (configuration not stated)	nt	i	nt	nt	nt
CCc1ccc(C(=O)CN2C(=O)NC3(CCc4ccccc43)C2=O)cc1 (configuration not stated)	nt	i	nt	i	i
Cc1noc(C)c1COC(=O)CCOc1ccccc1	i	i	i	i	i
O=C(Nc1ccncc1)Nc1cccc(Cl)c1	i	i	i	i	i
Cn1c(-c2ccccc2)cnc1NCc1cc2c(cc1[N+](=O)[O-])OCO2	i	i	i	i	98
CCOc1ccc(C(=S)NC2CCCCC2)cc1	i	i	i	i	i
COc1ccc(S(=O)(=O)Nc2c(C(=O)O)[nH]c3ccc(OC)cc23)cc1	i	i	i	i	98
SMILES	PHOSPHO1 block	Cardio protect	M18AAP inhibitor	PfGluPho inh	ALR H2O2 inh
COCCNC(=O)C(=O)c1cc(C)n(-c2ccc([N+](=O)[O-])cc2)c1C	i	i	i	i	97
N#Cc1cccc(N2[C@@H](Cc3cc4ccccc4n3Cc3ccccc3)COC[C@H]2Cc2ccc3ccccc3c2)c1	nt	i	nt	i	nt
CCCCCCNCC(=O)N1CCC(Cc2ccccc2)CC1	i	i	i	i	i
O=C(CN(Cc1ccccc1)C(=O)CCC(=O)Nc1ccccn1)NCc1ccc(F)cc1	i	i	i	i	nt
COc1ccc(-c2coc3cc(O)ccc3c2=O)cc1	nt	i	nt	i	i
Cc1ccc(CNc2ccc3c(c2)ncn3C(C)C)cc1	i	i	i	i	93
O=C(O)CCC1c2cc3c4cc2OC2Oc5cc6c(cc51)C(CCC(=O)O)c1cc5c7cc1OC(O6)c1cc6cc(c1)Oc1cc(cc(C(=O)O)c1)Oc1cc8cc(c1)C(Oc1cc(c(cc1C5CCC(=O)O)C3CCC(=O)O)OC(O4)c1cc(cc(c1)Oc1cc(cc(C(=O)O)c1)O8)Oc1cc(cc(C(=O)O)c1)Oc1cc(cc2c1)Oc1cc(cc(C(=O)O)c1)O6)O7 (configuration not stated)	nt	nt	nt	nt	98.4
CCc1nnc(NC(=O)CC23CC4CC(CC(Br)(C4)C2)C3)s1	i	i	i	i	i
CCCC(C)C(=O)Nc1nc(C)c(-c2csc(Nc3ccc(Cl)cc3)n2)s1 (configuration not stated)	i	i	i	i	i
O=C(/C=C/c1ccc(F)cc1)NC(=S)NNC(=O)c1cnccn1	i	52.4	i	i	nt
c1ccc2c(CSc3ncnc4nc[nH]c34)cccc2c1	i	i	i	i	98
O=C1/C(=C\c2c(NCCOCCO)nc3ccccn3c2=O)SC(=S)N1Cc1ccco1	i	i	i	i	i

Compound activity from PubChem.
